Data taken from PubChem BioAssay AID602410 (Johns Hopkins Ion Channel Center, 2012).
The campaign covered roughly 340,000 compounds. About 2,800 (0.82%) were called active.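 The calls were made as follows: active = B-score under library mean minus 4 SD, starting fluorescence ratio at most library mean plus 5 SD; inactive = the rest.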 The entries come from a sample that favours actives as a whole.

Molecular target: Potassium channel subfamily K member 3 (Homo sapiens) (UniProt O14649)
Experiment: human KCNK3 channel inhibitors, primary screen, CHO cells, FluxOR thallium flux, B-score (AID 602410);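 as to B-score: more negative B-score means stronger inhibition of thallium flux through KCNK3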
Details: FluxOR fluorescence, at 10 µM; hits give low values

Chain of Potassium channel subfamily K member 3 (Homo sapiens) (O14649 whole entry, looked up): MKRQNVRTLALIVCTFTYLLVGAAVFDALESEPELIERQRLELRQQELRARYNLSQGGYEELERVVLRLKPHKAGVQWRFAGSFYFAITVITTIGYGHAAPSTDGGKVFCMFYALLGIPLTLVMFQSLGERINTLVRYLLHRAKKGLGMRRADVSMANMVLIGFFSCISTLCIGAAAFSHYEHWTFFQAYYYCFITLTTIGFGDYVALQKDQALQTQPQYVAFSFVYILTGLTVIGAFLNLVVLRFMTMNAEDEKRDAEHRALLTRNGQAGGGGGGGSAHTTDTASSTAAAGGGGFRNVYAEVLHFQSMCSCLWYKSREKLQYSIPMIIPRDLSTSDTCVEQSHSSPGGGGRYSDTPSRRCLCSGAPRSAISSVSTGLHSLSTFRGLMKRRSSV

B-score, inactive:
COc1ccc(NC(=O)c2sccc2SCC#N)cc1, O=C(CC(c1ccccc1)c1cc(Cl)ccc1O)NCCN1CCOCC1 (stereo not drawn), CC12CN3CC(C)(CN(C1)C3c1ccc(Cl)cc1Cl)C2=O (stereo not drawn), CC1CCCCC12NC(=O)N(CC(=O)OCc1c(F)cccc1Cl)C2=O (stereo not drawn), O=C(NCc1ccco1)C(=O)c1cn(CC(=O)N2CCCCCC2)c2ccccc12, COc1cc(C(c2c(NC(=O)c3ccco3)sc(C)c2C)N2CCOCC2)cc(OC)c1OC (stereo not drawn), NS(=O)(=O)c1ccc(NC(=O)/C=C/c2ccccc2Cl)cc1, COc1ccc(-c2cc(C(=O)N(C)Cc3ccc(OC)c(OC)c3OC)c3ccccc3n2)cc1OC, CC(O)c1nc2ccccc2n1Cc1ccc([N+](=O)[O-])cc1 (stereo not drawn), CCOC(=O)CSc1nc2c(c(=O)n(Cc3ccccc3Cl)c(=O)n2C)n1C, COC(=O)c1c(NC(=O)c2ccccc2F)sc2c1C(C(=O)OC)CC2 (stereo not drawn), Cc1cc(O)c(NC(=O)c2ccc(C)c([N+](=O)[O-])c2)cc1C, Cc1ccc(SCC(=O)Nc2nncs2)cc1, O=C(CS(=O)(=O)Cc1ccccc1)Nc1cccnc1, COc1ccccc1C(=O)NCC(=O)NCCSc1ccc(Br)cc1, CC(=O)c1cccc(NC(=O)CN2C(=O)c3cccnc3Oc3ccc(Cl)cc32)c1, O=C1NC(c2ccncc2)Nc2sc3c(c21)CCCC3 (stereo not drawn), CC(=O)OCC(=O)C1(O)CCC2C3CC(C)C4=CC(=O)CCC4(C)C3C(O)CC21C (stereo not drawn), CCNC(=O)CC1C(=O)N(c2ccc(OC)cc2)C(=S)N1CCc1ccncc1 (stereo not drawn), CS(=O)(=O)N1CCCC(C(=O)N2CCOCC2)C1 (stereo not drawn), COc1ccccc1Oc1ccc(N2CC(C(=O)OCC(=O)c3ccc(F)cc3)CC2=O)cc1 (stereo not drawn), Cc1ccc(C(=O)N2CCCC(c3ccccc3)=N2)cc1, CC(=O)Nc1ccc(NC(=O)COC(=O)c2ccccc2C(=O)c2ccccc2)cc1, COc1ccc(CN2CCN(C(=O)c3cc(C4CC4)nn3-c3ccccc3)CC2)cc1F, Cc1cc(OCC(=O)NC2CCN(C)CC2)ccc1[N+](=O)[O-], CCc1ccc(C(=O)CSc2nnc(C)c(=O)[nH]2)cc1, CCOC(=O)c1cccc(NC(=O)C2CCN(c3ncnc4c3nc3n4CCCCC3)CC2)c1, CC(=O)c1c(C)[nH]c(C(=O)Nc2cc(S(=O)(=O)N(C)C)ccc2C)c1C, Cc1cc(C)nc(-n2nc(C)cc2NC(=O)c2ccc(F)cc2F)n1, O=C(CSc1nnc2n1CCCN2)c1ccccc1, CCN1CCN(c2c(Cl)cccc2NC(=O)c2ccc(Br)o2)CC1, CCOCc1c(C(=O)N2CCN(Cc3ccc(Br)s3)CC2)oc2ccccc12, O=C(COC(=O)/C=C/c1ccc(S(=O)(=O)N2CCCCCC2)cc1)NCc1ccccc1Cl, CCCC(=O)Nc1cccc(NC(=S)NC(=O)C(C)Oc2ccc(Cl)cc2Cl)c1 (stereo not drawn), C=CCn1c(SCc2cc(C(=O)OC)c(C)o2)nnc1-c1ccncc1, Cc1nc2nc[nH]n2c(=O)c1NC(=O)c1cccc(OCC(C)C)c1, CCOc1c(Br)cc(/C=C2\C(=O)N(CCC#N)N=C2C)cc1OC, COc1ccc(CC(NC(C)=O)C(=O)N2CCN(C(=O)Nc3cccc(Cl)c3)CC2)cc1OC (stereo not drawn), COc1ccccc1N(CC(=O)N1CCCCC1)S(=O)(=O)c1ccccc1, CC(NC(=S)Nc1ccccc1)C(c1cccs1)N1CCOCC1 (stereo not drawn), FC(F)(F)c1cccc(Cc2noc(CN3CCC(N4CCCCC4)CC3)n2)c1, O=C(CN(CC1CCCO1)C(=O)CNS(=O)(=O)c1ccc(Cl)cc1)NCc1ccccc1 (stereo not drawn), c1ccc(C2c3[nH]c4ccccc4c3CCN2Cc2cccn2-c2cccnc2)nc1 (stereo not drawn), COc1ccccc1NC(=O)CCC(=O)N1CC(C)Oc2ccc(C)cc21 (stereo not drawn), CC(C)[C@H](NC(=O)Nc1ccc(S(N)(=O)=O)cc1)C(=O)O, CCCCNC(=O)C1(O)c2ccccc2NC(=O)N1c1ccc(Cl)cc1 (stereo not drawn), O=C(NCCc1ccccn1)c1nc(Cn2cc([N+](=O)[O-])cn2)no1, CC(=O)N1CCCc2cc(S(=O)(=O)CCC(=O)N3CCN(c4ccccc4)CC3)ccc21, CC(C)CCNC(=O)CN(C(=O)Cn1nnc(-c2ccc(F)cc2)n1)C1CCCC1, Cc1ccc(NC(=O)CCCNC(=O)c2ccc(Cl)cc2)cc1S(=O)(=O)N1CCOCC1, COc1ccc2c(Cl)c(C(=O)NCc3ccco3)sc2c1, CCCn1nnc(NC(=O)COc2ccc(CC)cc2)n1, COc1nc(NCc2ccc(Cl)cc2)nc(OC)n1, Cc1c(C(=O)NC2CCCCC2)oc2ccccc12, N#Cc1c(NC(=O)CCCN2C(=O)c3ccccc3C2=O)oc(-c2ccccc2)c1-c1ccccc1, CS(=O)(=O)Nc1ccccc1N=C(c1ccccc1)c1ccccc1, C#CCOCCOCCOCCNc1nc(N2CCN(C(=O)C(Cc3ccc(O)cc3)n3cc(C(N)CC(C)C)nn3)CC2)nc(N2CCN(C(=O)C(Cc3ccc(O)cc3)n3cc(C(N)C(C)CC)nn3)CC2)n1 (stereo not drawn), Cc1cc(C)cc(NC(=S)NCCc2c[nH]c3ccccc23)c1, O=C(Nc1ccc2c(c1)OCCO2)c1ccc(Cl)c(S(=O)(=O)N2CCCCC2)c1, COc1ccccc1NC(=O)Nc1nc(CC(=O)Nc2ccccc2F)cs1, Cc1ccc(CSc2nsc(C)c2C#N)cc1, CCOC(=O)c1cc(=O)c2ccc(OCc3ccccc3)cc2o1, Cc1cc(Nc2cccc(F)c2)n2ncnc2n1, CN(C(=O)Cn1nnc(-c2ccc(F)cc2)n1)C1CCS(=O)(=O)C1 (stereo not drawn), COc1ccc(NC(=O)CN(C)C(=O)/C=C/c2cn(Cc3ccccc3)nc2-c2cccnc2)cc1, CC(CC(=O)O)CC(=O)NNC(=O)c1cccc(Br)c1 (stereo not drawn), O=[N+]([O-])c1cc2ccccc2nc1-c1ccccc1, COc1ccc(N(CC(=O)Nc2cc(OC)ccc2OC)S(=O)(=O)c2c(C)noc2C)cc1, CCOc1ccc(Br)cc1S(=O)(=O)Nc1ccc(C(=O)OC(C)C(=O)N(C)c2ccccc2)cc1 (stereo not drawn), O=C(c1ccc(F)cc1)C1CCN(Cc2cn[nH]c2-c2ccccc2)CC1, COc1ccc(Oc2cn[nH]c2-c2ccc(OC)cc2O)cc1, O=C(c1c(F)cccc1Cl)N1CCN(c2ccccn2)CC1, COc1ccc(N(Cc2ccccc2)S(=O)(=O)c2cccc(C(=O)O)c2)cc1, Cc1ccc(NC(=O)Nc2cc(-c3ccccc3)nn2C)cc1Cl, CCOc1ccc(N(CC(=O)OC)S(=O)(=O)c2c(C)noc2C)cc1, C=CCN1CN(S(=O)(=O)c2ccc(OC)cc2)c2nc3ccccc3nc21, O=C(NCCc1c[nH]c2ccccc12)c1cc2ccccc2oc1=O, O=C(O)/C=C\C(=O)Nc1ccc(OCc2ccccc2)cc1, O=S(=O)(NC1CCCCC1N1CCCCC1)c1ccc(Cl)cc1 (stereo not drawn), Cc1c(C(=O)NCC2CCCO2)sc2nc(-c3ccccc3)cn12 (stereo not drawn), CNS(=O)(=O)c1cccc(C(=O)NCC2CCCCC2)c1, CC1CN(CCOc2ccccc2[N+](=O)[O-])CC(C)O1 (stereo not drawn), CCC(=O)c1ccc(OC(=O)/C=C/c2cc(OC)c(OC)c(OC)c2)cc1, CCC(C)(C)NC(=O)C(c1ccc(O)cc1)N(Cc1ccco1)C(=O)CCC(=O)Nc1ccccn1 (stereo not drawn)

B-score, active:
COc1cccc2cc(C(C)N(CCCN3CCOCC3)C(=O)Nc3ccc(Cl)cc3)oc12 (stereo not drawn) -10.2, CSc1nnc2c(n1)OC(c1ccsc1)N(C(C)=O)c1ccccc1-2 (stereo not drawn) -9.55, N/C(Cc1ccc([N+](=O)[O-])cc1)=N\OC(=O)COc1ccc2ccccc2c1 -8.91, Cc1cccc(NC(=O)CN2CCCN(S(=O)(=O)c3ccc(Br)s3)CC2)c1 -11.4, COc1ccc(S(=O)(=O)NCCCCOc2ccc(Cl)cc2)cc1 -9.65, FC(F)(F)c1cccc(NC(=S)Nc2cccc(Cl)c2)c1 -10.9, Cc1cc(OCCCCOc2ccc(C#N)cc2)ccc1[N+](=O)[O-] -9.68, O=C(Cn1cc(C(=O)c2cccs2)c2ccccc21)NCc1cccs1 -13.4, CCOc1ccc(C2c3[nH]c4ccccc4c3CCN2Cc2cccn2-c2ncccn2)cc1 (stereo not drawn) -8.75, O=C(Cc1ccc(S(=O)(=O)N2CCOCC2)s1)Nc1ccc(Br)c(C(F)(F)F)c1 -9.72, O=C(CSc1nc(Nc2ccccc2)nc(N2CCOCC2)n1)Nc1cc(Cl)ccc1O -11.6, CSc1nccc(NC(=O)c2ccc(C(C)(C)C)cc2)n1 -10.4, CCCCCCCCCCCCN1C(=O)CSC1c1cccnc1 (stereo not drawn) -18.4, CC1CCCN(CC(=O)Nc2cc(Cl)ccc2Oc2ccccc2)C1 (stereo not drawn) -11.4, CCN(CC)CCN(C(=O)c1cc(Cl)sc1Cl)c1nc2cc3c(cc2s1)OCO3 -8.98, CC(=O)c1ccccc1OCc1ccc(C(=O)c2ccccc2)cc1 -15.7, O=C(Oc1ccc(Br)cc1C(=S)N1CCOCC1)c1cccc([N+](=O)[O-])c1 -11.4, CC(NCc1cccs1)C(=O)Nc1cc(Cl)cc(Cl)c1 (stereo not drawn) -9.85, Cc1cccc(-c2nc3ccc(C(=O)NCCN4CCN(C)CC4)cc3nc2-c2cccc(C)c2)c1 -9.46
